The target in assay [1] is Glutathione peroxidase 1 (Homo sapiens) (UniProt P07203). Kind of assay: Primary qHTS Assay for Inhibitors of Recombinant Selenoprotein Glutathione Peroxidase 1 (GPX1) (AID 1845191). The method, boiled down:
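10 nM GPX1 + cpd, 30 min RT; start w/ 1 mM GSH, 0.5 mM cumene hydroperoxide, 0.5 mM NADPH, 100 nM GR, 0.01% BSA; buffer 50 mM Tris-HCl pH 7.5, 2 mM EDTA, 150 mM NaCl; Fl 340/450, 0 & 15 min.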

Assay [2] has as its target Phospholipid hydroperoxide glutathione peroxidase GPX4 (Homo sapiens) (UniProt P36969). The assay can be described thus: Primary qHTS Assay for Inhibitors of Recombinant Selenoprotein Glutathione Peroxidase 4 (GPX4) (AID 1845192). The procedure, abridged:
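NADPH consumption, followed by fluorescence at 340/450 nm between 0 and 15 min, reports GPX4 activity via coupled glutathione reductase (100 nM). Enzyme 200 nM was pre-exposed to compound 30 min; 0.5 mM cumene hydroperoxide and 1 mM GSH served as substrates.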
A general note: qHTS replaces the single test concentration by a dilution series.

Results on 17 molecules are retold here after PubChem BioAssay (NCATS).

Inconclusive results are not listed. Where a call stands in place of a potency, no number is given. The source made the active and inactive calls. Calls come from the whole dose curve; as a rule, active = well fitted inhibition curve with a large enough effect; inconclusive = small, poorly fitted or top-dose-only effect; inactive = flat fitted curve, though single readings scatter.
Note: nearly all actives have a fitted effect of over 65% in size.

Chain of Phospholipid hydroperoxide glutathione peroxidase GPX4 (Homo sapiens) (P36969 whole entry, looked up): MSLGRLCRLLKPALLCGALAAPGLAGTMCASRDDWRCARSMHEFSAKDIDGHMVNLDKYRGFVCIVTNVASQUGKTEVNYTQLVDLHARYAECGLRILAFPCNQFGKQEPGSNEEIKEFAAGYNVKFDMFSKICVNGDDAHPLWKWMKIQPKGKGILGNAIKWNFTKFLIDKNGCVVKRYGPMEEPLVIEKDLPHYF
Chain of Glutathione peroxidase 1 (Homo sapiens) (P07203 whole entry, looked up): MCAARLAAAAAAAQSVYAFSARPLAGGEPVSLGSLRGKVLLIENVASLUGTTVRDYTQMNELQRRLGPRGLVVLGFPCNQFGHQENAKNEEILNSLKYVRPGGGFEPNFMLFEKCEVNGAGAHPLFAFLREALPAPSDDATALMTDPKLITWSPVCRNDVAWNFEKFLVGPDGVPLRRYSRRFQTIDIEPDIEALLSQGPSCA

For the molecule `C[N+](C)(C)CC=O`, the Potency result in assay [1] and in assay [2] was “inactive” throughout.
As to `NC1CCN(O)C1=O` (stereo not drawn), in assay [2], the Potency result was “inactive”.
For `O=C1Cc2c([nH]c3ccc(Br)cc23)-c2ccccc2N1`, the Potency result in assay [2] is “inactive”.
The same measure, in the same setting: as for `O=S(=O)(c1cccc2c(Cl)cccc12)N1CCCNCC1`, the entry is “inactive”; as for `CN(CC[C@@H](Oc1ccc(C(F)(F)F)cc1)c1ccccc1)CC(=O)O`, “inactive”.
On the same count and under the same terms, as for `CCCCCCCCCCC/C=C\C(C)(C)/C=C\CCCC(=O)O`, the entry is “inactive”.
Take `O=C(O)C1CCCNC1` (stereo not drawn): the Potency entry in assay [2] was “inactive”.
Still for that read-out and setting: to `COc1ccc(NC(=O)c2ccc(-c3ccc(-c4noc(C)n4)cc3C)cc2)cc1N1CCN(C)CC1` belongs “inactive”; to `CNC(=O)c1cc2c(cn1)[nH]c1ccccc12`, “inactive”; to `CNc1cc(NS(=O)(=O)c2ccc(N)cc2)nc(NC)n1`, “inactive”.
The same measure, in the same setting: to `Cc1ccccc1/C=C/C1=NCCN1` belongs “inactive”.
The same measure, in the same setting: to `C[C@](Cc1ccc(O)c(O)c1)(NN)C(=O)O` belongs “inactive”; to `C[C@H](O)C(=O)C1=Nc2c(nc(N)[nH]c2=O)NC1`, “inactive”; to `CC1=C(C(=O)O)N2C(=O)[C@@H](NC(=O)C(N)C3=CCC=CC3)[C@H]2SC1` (stereo partly drawn), “inactive”.
Turning to `O=c1onc2n1-c1cc(Br)ccc1OC2`, the Potency result in assay [2] was “inactive”.
The same measure, in the same setting: as for `CN1CCc2cc(Cl)c(O)cc2[C@@H](c2ccccc2)C1`, the entry is “inactive”.
Same read-out and setting: as for `CN(C)CCC(c1ccc(Br)cc1)c1ccccn1` (stereo not drawn), the entry is “inactive”.
